In PubChem BioAssay (NCATS):
Values joined by “and” are separate entries in the source; they are usually repeats but may differ in a detail not shown here. Equal entries are not always repeated. Records with an inconclusive call do not appear. Active and inactive are the calls of the source. Calls come from the whole dose curve; as a rule, active = well fitted curve in the direction sought with a large enough effect; inconclusive = small, poorly fitted or top-dose-only effect, or another doubt; inactive = no such curve, though single readings can be large; an effect the other way counts as inactive or inconclusive.

Legend:
[1] = qHTS of pediatric cancer cell lines to identify multiple opportunities for drug repurposing: Confirmatory screen for MG 63 (6-TG R) cells (AID 1347119); note: nearly all actives have a fitted effect of over 55% in size
Procedure, shortened: (§1)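 Cells (500-1,000/well) in growth media were settled 5 h at 37 degrees C, then given compounds for 48 h. Viability was read as CellTiter-Glo luminescence. Primary runs used MIPE at 11 points (0.78 nM-46 µM) and NPC at 8 points (0.59 nM-46 µM); follow-ups used 11 points.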

[2] = qHTS of pediatric cancer cell lines to identify multiple opportunities for drug repurposing: Confirmatory screen for control Hh wild type fibroblast cells (AID 1347121); note: nearly all actives have a fitted effect of over 70% in size
Procedure, shortened: as §1

[3] = qHTS of pediatric cancer cell lines to identify multiple opportunities for drug repurposing: Confirmatory screen for U-2 OS cells (AID 1347122); note: nearly all actives have a fitted effect of over 65% in size
Procedure, shortened: as §1

[4] = qHTS of pediatric cancer cell lines to identify multiple opportunities for drug repurposing: Confirmatory screen for Rh18 cells (AID 1347125); note: nearly all actives have a fitted effect of over 55% in size
Procedure, shortened: as §1

[5] = qHTS of pediatric cancer cell lines to identify multiple opportunities for drug repurposing: Confirmatory screen for Rh30 cells (AID 1347126); note: nearly all actives have a fitted effect of over 55% in size
Procedure, shortened: as §1

[6] = qHTS of pediatric cancer cell lines to identify multiple opportunities for drug repurposing: Confirmatory screen for Saos-2 cells (AID 1347127); note: nearly all actives have a fitted effect of over 60% in size
Procedure, shortened: as §1

[7] = qHTS of pediatric cancer cell lines to identify multiple opportunities for drug repurposing: Confirmatory screen for OHS-50 cells (AID 1347128);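 note: compound exposure lasted 48 h at 37 degrees C; nearly all actives have a fitted effect of over 55% in size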
Procedure, shortened: as §1

[8] = qHTS of pediatric cancer cell lines to identify multiple opportunities for drug repurposing: Confirmatory screen for SK-N-SH cells (AID 1347129);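 note: cells exposed to compound for 48 h before viability read; nearly all actives have a fitted effect of over 60% in size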
Procedure, shortened: as §1

[9] = qHTS of pediatric cancer cell lines to identify multiple opportunities for drug repurposing: Confirmatory screen for RD cells (AID 1347124);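 note: cells exposed to compound for 48 h before viability readout; nearly all actives have a fitted effect of over 65% in size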
Procedure, shortened: as §1
Potency is the fitted concentration of half-maximal effect.

| SMILES | Potency [1] | Potency [2] | Potency [3] | Potency [4] | Potency [5] | Potency [6] | Potency [7] | Potency [8] | Potency [9] |
| --- | --- | --- | --- | --- | --- | --- | --- | --- | --- |
| CC1(C)CCC[C@@]2(C)[C@@H]1CC[C@@]1(C)OC(=O)C[C@H]21 | inactive | inactive | inactive | inactive | 18.5 nM (active) | inactive | inactive | inactive | – |
| CC[C@]1(O)C[C@@H]2CN(CCc3c([nH]c4ccccc34)[C@@](C(=O)OC)(c3cc4c(cc3OC)N(C)[C@H]3[C@@](O)(C(=O)OC)[C@H](OC(C)=O)[C@]5(CC)C=CCN6CC[C@]43[C@@H]65)C2)C1 | 522 nM (active) and 1.04 µM (active) | inactive | 369 nM (active) and 1.17 µM (active) | – | – | 657 nM (active) and 1.17 µM (active) | – | 148 nM (active) | 1170 nM (active) |
| O=C(CCCCCCC(=O)Nc1ccccc1)NO | – | inactive | – | – | – | – | – | – | – |
| CCc1ccc(OCc2ccccc2C(=O)Nc2ccc3nc(C)cc(N)c3c2)cc1 | 4140 nM (active) | 9270 nM (active) | 8.27 µM (active) | 8270 nM (active) | inactive | 9.27 µM (active) | 9270 nM (active) | 8330 nM (active) | 8270 nM (active) |
| CC1(C)O[C@H]2C[C@@H]3[C@H]4CCC5=CC(=O)C=C[C@]5(C)[C@@]4(F)[C@@H](O)C[C@]3(C)[C@]2(C(=O)CO)O1 | inactive | – | inactive | inactive | inactive | inactive | inactive | inactive | inactive |
| O=C1C(Cl)=C(NCCN2CCOCC2)C(=O)c2ncccc21 | 1040 nM (active) | 20800 nM (active) | 1.65 µM (active) | 3290 nM (active) | 7370 nM (active) | 1.17 µM (active) | – | 7430 nM (active) | 1170 nM (active) |
| COc1ccc(-c2nc(N3CCOCC3)c3sc(CN(C)c4ncc(C(=O)NO)cn4)cc3n2)cn1 | 928 nM (active) | – | 0.522 µM (active) | 1170 nM (active) | 4140 nM (active) | – | – | 5900 nM (active) | 2330 nM (active) |
| NC1=N[C@@]2(c3cc(NC(=O)c4ccc(F)cn4)ccc3F)COC[C@@H]2CS1 | inactive | inactive | inactive | inactive | inactive | inactive | inactive | inactive | inactive |
| Nc1ncnc2c1ncn2[C@@H]1O[C@@H](CO)[C@H](O)[C@H]1O | inactive | – | inactive | inactive | inactive | inactive | inactive | inactive | inactive |
| CC(=O)Oc1cc2c(s1)CCN(C(C(=O)C1CC1)c1ccccc1F)C2 (configuration not stated) | inactive | inactive | – | inactive | 2930 nM (active) | inactive | inactive | inactive | – |
| COc1cc2ncnc(Nc3ccc(F)c(Cl)c3)c2cc1OCCCN1CCOCC1 | 67600 nM (active) | 47900 nM (active) | 26.9 µM (active) | 38000 nM (active) | 8510 nM (active) | – | 38000 nM (active) | 34000 nM (active) | 1510 nM (active) |
| O=c1[nH]cnc2c1ncn2[C@H]1CC[C@@H](CO)O1 | inactive | inactive | – | – | inactive | inactive | inactive | inactive | inactive |
| CN(C)C1CCN(C(=O)c2ccc(NC(=O)Nc3nc(N4CCOCC4)nc(N4CCOCC4)n3)cc2)CC1 | 233 nM (active) | – | 3.69 µM (active) | 293 nM (active) | inactive | 0.329 µM (active) | 465 nM (active) | 3720 nM (active) | 293 nM (active) |
| COc1cc(N2CCC(N3CCN(C)CC3)CC2)ccc1Nc1ncc(Cl)c(Nc2ccccc2S(=O)(=O)C(C)C)n1 | 827 nM (active) | 20800 nM (active) | 0.465 µM (active) | 3290 nM (active) | 737 nM (active) | 1.85 µM (active) | 2330 nM (active) | 833 nM (active) | 1040 nM (active) |
| CO[C@H]1C(=O)[C@]2(C)[C@@H](OC)C[C@H]3OC[C@@]3(OC(C)=O)[C@H]2[C@H](OC(=O)c2ccccc2)[C@]2(O)C[C@H](OC(=O)[C@H](O)[C@@H](NC(=O)OC(C)(C)C)c3ccccc3)C(C)=C1C2(C)C | 8.3 nM (active) | inactive | 0.0185 µM (active) | – | inactive | 0.0147 µM (active) | 16.5 nM (active) | – | – |
| O=C(O)CCC1CCC(c2cc(F)ccc2F)(S(=O)(=O)c2ccc(Cl)cc2)CC1 (configuration not stated) | inactive | inactive | – | 29300 nM (active) | – | inactive | – | inactive | inactive |
| CC(C)n1nc(-c2ccc3oc(N)nc3c2)c2c(N)ncnc21 | 46.5 nM (active) | – | 0.0928 µM (active) | 1650 nM (active) | 293 nM (active) | 0.233 µM (active) | 3690 nM (active) | 590 nM (active) | 208 nM (active) |
